Measurements from PubChem BioAssay (NCATS).
Results filed as inconclusive are left out. Values without a mark were called inactive. The call rests on the fitted dose curve; in most records, active means well fitted inhibition curve with a large enough effect; inconclusive means small, poorly fitted or top-dose-only effect; inactive means flat fitted curve, though single readings scatter.

The compounds below were run against Calcium and integrin-binding protein 1 (Homo sapiens) (UniProt Q99828) (assay: Primary qHTS for Identification of Calcium Integrin Binding Protein 1 (CIB1) Competitor (AID 1508620;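 further: GST tagged CIB1 binding a fluorescein labelled alphaIIb integrin peptide tracer; top concentration of the series differs between compounds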)). Conditions: CIB1-GST / FITC-alphaIIb peptide fluorescence polarization; series mostly up to 114 µM; activity change, negative = inhibition: at the top concentration.
Calcium and integrin-binding protein 1 (Homo sapiens), sequence (Q99828 whole entry, looked up): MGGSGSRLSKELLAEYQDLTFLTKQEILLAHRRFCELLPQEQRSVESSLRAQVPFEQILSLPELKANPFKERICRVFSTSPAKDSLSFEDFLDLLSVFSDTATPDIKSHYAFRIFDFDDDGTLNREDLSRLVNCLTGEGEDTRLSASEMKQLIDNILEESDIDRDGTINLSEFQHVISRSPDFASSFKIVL
In short: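 Fluorescence polarization competition: CIB1-GST (1 uM final) preincubated with compound 15 min at room temperature, then FITC-labeled alphaIIb peptide (100 nM final) added for another 15 min. Polarization read at Ex 480/Em 540.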
On the % scale 0 is the no-effect control and ±100 the full control effect.

In order of falling “activity change, negative = inhibition” value:
1. Cc1ccc(OCCn2c(CCNC(=O)Cc3ccc(F)cc3F)nc3ccccc32)cc1  17.2%
2. Cc1cc2c(s1)c1cnn(Cc3c(Cl)cccc3Cl)c(=O)c1n2C  9.2%
3. O=C(Nc1ccc(F)c(C(F)(F)F)c1)Nc1cccc(-c2ccncc2)n1  6.89%
4. Cc1ccccc1C(=O)N1CCc2cc(-c3ccnc(NC(=O)Cc4ccccc4)n3)ccc21  4.64%
5. CS(=O)(=O)c1ccc(C(=O)OCC#CCSc2nnc(-c3cccc4ccccc34)o2)cc1  4.63%
6. CC(=O)Nc1sc2c(c1-c1nc3ccccc3s1)CCS(=O)(=O)C2  4.25%
7. O=C1CCc2cc([S+](=O)([O-])NC3CCOCC3)ccc2N1  2.54%
8. COc1ccc(C2Nc3ccccc3C(=O)N2Cc2ccccc2)cc1COc1ccc(F)cc1 (stereo not drawn)  2.42%
9. N#Cc1ccccc1S(=O)(=O)N1CCN(S(=O)(=O)c2ccc3c(c2)OCCO3)CC1  0.611%
10. COc1ccccc1CNC(=O)Nc1nnc(-c2ccncc2)s1  0.607%
11. O=C(/C=C/c1ccccc1Br)NCCc1nc2ccccc2[nH]1  -0.875%
12. FC(F)(F)c1ccccc1-c1nc(NCc2ccc(-c3ccc4ccccc4c3)cc2)c2ccccc2n1  -2.66%
13. CN(CC(=O)O)c1ncnc2ccc(-c3ccc4c(c3)OCO4)cc12  -6.89%
14. CCC(=O)NC(c1cc(Cl)c2cccnc2c1O)C(C)C (stereo not drawn)  -8.8%
15. S=C(Nc1ccc(Cl)c(Cl)c1)Nc1nnc(-c2ccncc2)s1  -13.9%
16. O=Cc1nc(Nc2cc(F)cc(F)c2)nc(NC2CCCC2)n1  -15.3%
17. Nc1c(-c2ccncc2)cc[nH]c1=O  -16.6%
18. COc1cccc(CNc2ccc(S(=O)(=O)Nc3nc4c(C)cccc4s3)cc2)c1O  -19.2%
